{
  "source": "PubChem BioAssay (Tox21)",
  "note": "Inconclusive results are not listed. Where a call stands in place of a potency, no number is given. Activity calls are given as the source filed them. Calls follow the shape of the full dose curve. Potency is read from the fitted curve at half-maximal effect.",
  "data": [
    {"assay": "p53 small molecule agonists, cell-based qHTS assay: qHTS cell viability counter screen (AID 1963581); also: nearly all actives have a fitted effect of over 45% in size", "details": "p53RE-bla HCT-116 viability, ATP luminescence, 16 h; series mostly up to 66 µM", "description": "National Center for Advancing Translational Sciences [NCATS]\nDivision of Preclinical Innovation [DPI]\nU.S. Environmental Protection Agency [EPA]\nNational Institutes of Environmental Health Sciences [NIEHS]\nNational Toxicology Program [NTP]\nU.S. Food and Drug Administration [FDA]\np53, a tumor suppressor protein, is activated following cellular insult, including DNA damage and other cellular stresses. The activation of p53 regulates cell fate by inducing DNA repair, cell cycle arrest, apoptosis, or cellular senescence. The activation of p53, therefore, is a good indicator of DNA damage and other cellular stresses. The CellSensor p53RE-bla HCT-116 cell line (Invitrogen) contains a stably integrated beta-lactamase reporter gene under control of the p53 response elements. The activation of the reporter gene under culture conditions can be detected by fluorescence intensity. This cell line was used to screen the Tox21 compound library in a 1536-well plate format and to identify agonists that activate the p53 signaling pathway. The cytotoxicity of the Tox21 compound library against the p53 RE-bla HCT-116 cell line was tested in parallel by measuring the intra cellular ATP content in the same wells.\nTox21 Assay Protocol Summary:\nThe p53RE-bla cells were dispensed at 4,000 cells/5 ul/well in 1536-well black wall/clear bottom plates using a Multidrop dispenser. After the assay plates were incubated at a 37 C/5% CO2 incubator for 5 hours, 23 nL of compounds dissolved in DMSO, positive controls or DMSO only was transferred to the assay plate by a pin tool. The plates were incubated at 37 C for 16 hours. After 1 uL of LiveBLAzerTM B/G FRET substrate was added using a Flying Reagent Dispenser, the plates were incubated at room temperature for 2 hours, and fluorescence intensity was measured by an Envision plate reader. For cell viability readout that measures cytotoxicity, 4 ul/well of CellTiter-Glo reagent was added into the assay plates using a Flying Reagent Dispenser. After 30 min incubation at room temperature, the luminescence intensity in the plates was measured using a ViewLux plate reader.", "values": [
      {"smiles": "CC(C(=O)O)c1ccc2c(c1)[nH]c1ccc(Cl)cc12", "note": "(stereo not given)", "Potency": "inactive"},
      {"smiles": "O=[N+]([O-])c1cccc(Cl)c1Cl", "Potency": "inactive"},
      {"smiles": "COc1cc(C)nc(-n2nc(C)cc2OC)n1", "Potency": "inactive"},
      {"smiles": "O=C(Cl)c1ccc([N+](=O)[O-])cc1", "Potency": "inactive"},
      {"smiles": "CC(C)c1nc(CN(C)C(=O)N[C@H](C(=O)N[C@@H](Cc2ccccc2)C[C@H](O)[C@H](Cc2ccccc2)NC(=O)OCc2cncs2)C(C)C)cs1", "Potency": "inactive"},
      {"smiles": "C[C@@H](N)C(=O)O", "Potency": "inactive"},
      {"smiles": "O=C(N[C@@H](c1ccccc1)[C@@H]1CCCCN1)c1cccc(C(F)(F)F)c1Cl", "Potency": "inactive"},
      {"smiles": "COc1cc([N+](=O)[O-])ccc1N", "Potency": "inactive"},
      {"smiles": "OCCCCCO", "Potency": "inactive"},
      {"smiles": "C=C(C)CS(=O)(=O)O", "Potency": "inactive"},
      {"smiles": "O=C(O)c1cc(Br)c(O)c(Br)c1", "Potency": "inactive"},
      {"smiles": "Nc1c(I)cc(I)c(C(=O)N(CCC(=O)O)c2ccccc2)c1I", "Potency": "inactive"},
      {"smiles": "C=C(C)C(=O)OCCOC1CC2CC1C1C=CCC21", "note": "(stereo not given)", "Potency": "inactive"},
      {"smiles": "CN1CCC(N(Cc2cccs2)c2ccccc2)CC1", "Potency": "inactive"},
      {"smiles": "C=CCOC(=O)CCC1CCCCC1", "Potency": "inactive"},
      {"smiles": "CC(C)(CO)[C@@H](O)C(=O)NCCCO", "Potency": "inactive"},
      {"smiles": "COCCc1ccc(OCC2CO2)cc1", "note": "(stereo not given)", "Potency": "inactive"},
      {"smiles": "O=Cc1ccc(Cl)c([N+](=O)[O-])c1", "Potency": "inactive"},
      {"smiles": "CC(C)CC(C)(C)C", "Potency": "inactive"},
      {"smiles": "CCOC(=O)c1ccc(N(C)C)cc1", "Potency": "inactive"},
      {"smiles": "CCCOC(=O)CCCCC(=O)OCCC", "Potency": "inactive"},
      {"smiles": "ClCCOCCOCCCl", "Potency": "inactive"},
      {"smiles": "CNCCCC1c2ccccc2C=Cc2ccccc21", "Potency": "inactive"},
      {"smiles": "NCCN1CCOCC1", "Potency": "inactive"},
      {"smiles": "C[C@H](CCC(=O)O)[C@H]1CC[C@H]2[C@@H]3CC[C@@H]4C[C@H](O)CC[C@]4(C)[C@H]3C[C@H](O)[C@]12C", "Potency": "inactive"},
      {"smiles": "COc1ccnc(CS(=O)c2nc3cc(OC(F)F)ccc3[nH]2)c1OC", "note": "(stereo not given)", "Potency": "inactive"},
      {"smiles": "OCCN1CCN(CCO)CC1", "Potency": "inactive"},
      {"smiles": "NC(N)=NN=C(/C=C/c1ccc([N+](=O)[O-])o1)/C=C/c1ccc([N+](=O)[O-])o1", "Potency": "17.8 µM (active)"},
      {"smiles": "CC(=O)OCC(CCn1cnc2cnc(N)nc21)COC(C)=O", "Potency": "inactive"},
      {"smiles": "C1CN(SSN2CCOCC2)CCO1", "Potency": "inactive"},
      {"smiles": "O=S(=O)(O)c1cc(Cl)c(Cl)cc1Cl", "Potency": "inactive"},
      {"smiles": "CCc1cc(C(C)(C)C)c(O)c(C(C)(C)C)c1", "Potency": "inactive"},
      {"smiles": "CC/C=C1/OC(=O)c2ccccc21", "Potency": "inactive"},
      {"smiles": "COc1cc(C(C)=O)ccc1OCCCN1CCC(c2noc3cc(F)ccc23)CC1", "Potency": "inactive"},
      {"smiles": "c1cc[c]([Bi]([c]2ccccc2)[c]2ccccc2)cc1", "Potency": "inactive"},
      {"smiles": "O=C(O)Cc1ccc(OCCNC[C@H](O)c2ccccc2)cc1", "Potency": "inactive"},
      {"smiles": "CCCCCCCCCCCCCCCC(=O)OCC", "Potency": "inactive"},
      {"smiles": "[O-][N+](=Nc1ccccc1)c1ccccc1", "Potency": "inactive"},
      {"smiles": "CN(C)CCOCCO", "Potency": "inactive"},
      {"smiles": "CC(=O)Nc1ccc(OCCOCCOc2ccc(NC(C)=O)cc2)cc1", "Potency": "inactive"}
    ]}
  ]
}
